Inhibition data for 17 molecules are collected here from PubChem BioAssay AID624167 (Sanford-Burnham Center for Chemical Genomics, 2012).

Each structure is given as a SMILES string.

The inhibition is the relative decrease from the control value, in per cent.

The experiment in a line: inhibition of PEG-3 promoter-driven reporter – cell-based, HeLa, luciferase, CREF/GAPDH counter-screen panel, dose response (AID 624167). The settings on record: CREF/GAPDH counter-screens; run 2, dose range 1, at 100 µM (top of the series). Background: The purpose of a counterscreen is to sort out artefacts and off-target activity.
On to `O=C(O)c1ccc(N/N=C/c2ccc3c(c2)OCO3)cc1`, for which the inhibition was 97.7%.

As for `O=C(O)c1ccc(CN2C(=O)c3cccc4c([N+](=O)[O-])ccc(c34)C2=O)cc1`, the inhibition stood at 100%.

`Clc1ccccc1/C=C/c1nc(-c2ccccn2)no1`: the inhibition came out at 96.2%.

On to `C/C(=N\NC(=O)c1c(C)nc2ccccn12)c1ccc(O)cc1O`, for which the inhibition was determined as 7.76%.

In the case of `O=C(/C=C/c1ccc(Cl)c([N+](=O)[O-])c1)c1ccc(O)cc1`, the inhibition turned out to be 99.5%.

`CCCCCCN1C=C/C(=C\C=C(C#N)C#N)c2ccccc21`: the inhibition came to 22.9%.

For the molecule `CCCC(=O)NC(c1ccccc1)c1ccc2cccnc2c1O` (configuration not stated), the inhibition came to 39.4%.

As for `CCSc1nc2ccccc2n1C(=O)/C=C\c1ccc(OC)c(OC)c1`, the inhibition came to 81.2%.

Consider `CN(C)CC1CCC/C(=C\c2ccc(OC(=O)c3ccc(Cl)cc3)cc2)C1=O` (configuration not stated), for which the inhibition was 84.9%.

Regarding `CN(O)C(=S)c1ccccc1`, the inhibition was 14.9%.

For `CS(=O)(=O)c1ccc(-c2sc3ccccc3c2C#CCCO)cc1`, the inhibition amounted to 81.8%.

For `Cc1ccsc1/C=N/Nc1cccc(C(=O)O)c1`, the inhibition turned out to be 96.5%.

In the case of `C/C(=N\NC(=O)c1cc(C2CC2)nc2ccccc12)c1ccc(O)cc1O`, the inhibition was -6.29%.

On to `CN(C)c1ccc(C=c2c3ccccc3n3c2cc(-c2ccccc2)[n+]3C)cc1`, for which the inhibition was found to be 100%.

As for `OCCCNc1nccc(-c2cc(Nc3cccc(Cl)c3)ncn2)n1`, the inhibition was found to be 51.4%.

Regarding `O=C(N/N=C\c1c(O)ccc2ccccc12)c1cncc(Br)c1`, the inhibition came out at 72.8%.

For the molecule `Cc1ccc(OCC(=O)c2cc(C)n(Cc3ccco3)c2C)c([N+](=O)[O-])n1`, the inhibition was 66.6%.
